{"source": "PubChem BioAssay (NCI)", "note": "The panel holds about 83,000 compounds, 20% with a hit somewhere; the sample as a whole holds those more often.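 Results are percent growth after 48 hours of single-concentration exposure. 100 means growth as in untreated cells, lower positive values show inhibition; negative values down to -100 show cell death.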 Active and inactive are the calls of the source. Rule for the calls: active = growth percent below 10; inactive = the rest.", "data": [{"test_system": "HCT-116 colon", "experiment": "NCI-60 one-dose screen, 48 h (100 = growth as untreated, 0 = no growth, -100 = all killed)", "settings": "10 µM", "values": [{"compound": "O=C(/C=C/c1ccco1)c1nc2ccccc2n1Cc1ccc(Br)cc1", "growth": "8.16% (active)"}, {"compound": "O=C(/C=C/c1ccco1)c1nc2ccccc2n1Cc1ccc(F)cc1", "growth": "59.3% (inactive)"}, {"compound": "COc1cc2cc(C(=O)N3C[C@@H](CCl)c4c3cc(OC(=O)N3CCN(C)[C@@H]5CSSC[C@@H]53)c3ccccc43)[nH]c2c(OC)c1OC", "growth": "5.27% (active)"}, {"compound": "C#CC[Se]C(=O)c1ccc2n[se]nc2c1", "growth": "-27.1% (active)"}, {"compound": "O=C(/C=C/c1ccc(Cl)cc1Cl)c1nc2ccccc2n1Cc1ccc(F)cc1", "growth": "7.22% (active)"}, {"compound": "O=C(/C=C/c1ccc(Cl)cc1)c1nc2ccccc2n1Cc1ccc(Br)cc1", "growth": "33.1% (inactive)"}, {"compound": "CCOP(=O)(OCC)C(NC(C)=O)C(=O)SCCN", "note": "(centres undefined)", "growth": "111% (inactive)"}, {"compound": "COc1cc2cc(C(=O)N3C[C@@H](CCl)c4c3cc(OC(=O)N3CCN(C)[C@@H]5CSSC[C@H]53)c3ccccc43)[nH]c2c(OC)c1OC", "growth": "-23.6% (active)"}, {"compound": "COc1ccc2cc([C@H](C)C(=O)[Se]CCC#N)ccc2c1", "growth": "-62% (active)"}, {"compound": "CC12OOC(C)(OO1)C2CCC(=O)OCCNc1ccnc2cc(Cl)ccc12", "note": "(centres undefined)", "growth": "0.954% (active)"}, {"compound": "CC(C)N=C([Se])NC(=O)c1cccs1", "growth": "13.3% (inactive)"}, {"compound": "Cc1ccc2[nH]c(=S)n(-c3ccc(F)cc3)c(=O)c2c1", "growth": "96.3% (inactive)"}, {"compound": "CCOC(=O)C1=C(Nc2ccccc2)C(=O)OC12C(=O)Nc1ccccc12", "note": "(centres undefined)", "growth": "109% (inactive)"}, {"compound": "CC12CCC3(CCC(=O)NCCCNc4ccnc5cc(Cl)ccc45)[C@@](C)(OO[C@]3(C)O1)O2", "growth": "9.58% (active)"}, {"compound": "CC[C@]12C=CCN3CC[C@@]4(c5ccc(OC)cc5N(C)[C@H]4[C@@](O)(C(=O)OC)[C@@H]1OC(=O)CCCC[P+](C1CCCCC1)(C1CCCCC1)C1CCCCC1)[C@@H]32", "growth": "4.69% (active)"}, {"compound": "CC(=O)Oc1ccccc1C(=O)[Se]C(=NC(C)C)NC(C)C", "growth": "-82.4% (active)"}, {"compound": "COCCOCCOCCOc1ccc(-n2cc(CCCN(CCNc3ccnc4cc(Cl)ccc34)C(=O)CCC(=O)O[C@@H]3O[C@@H]4OC5(C)CC[C@H]6[C@H](C)CC[C@@H]([C@H]3C)[C@@]46OO5)nn2)cc1", "growth": "15.5% (inactive)"}, {"compound": "C[C@H]1[C@@H](CC(=O)N[C@@H](Cc2coc3ccccc23)B(O)O)O[C@@H]2OC3(C)CC[C@H]4[C@H](C)CC[C@@H]1[C@@]24OO3", "growth": "-85.3% (active)"}, {"compound": "COP(=O)(CC(F)(F)C(F)(F)F)OC", "growth": "-60.6% (active)"}, {"compound": "CC12OOC(C)(OO1)C2CCC(=O)NCCNc1ccnc2cc(Cl)ccc12", "note": "(centres undefined)", "growth": "100% (inactive)"}, {"compound": "CC[C@]12C=CCN3CC[C@@]4(c5ccc(OC)cc5N(C)[C@H]4[C@@](O)(C(=O)OC)[C@@H]1OC(=O)CCC[P+](c1ccc(C)cc1)(c1ccc(C)cc1)c1ccc(C)cc1)[C@@H]32", "growth": "-93.4% (active)"}, {"compound": "CC(C)N=C([Se])NC(=O)c1ccccc1", "growth": "1.38% (active)"}, {"compound": "CC[C@]12C=CCN3CC[C@@]4(c5ccc(OC)cc5N(C)[C@H]4[C@@](O)(C(=O)OC)[C@@H]1OC(=O)CCC[P+](C1CCCCC1)(C1CCCCC1)C1CCCCC1)[C@@H]32", "growth": "0.156% (active)"}, {"compound": "CC1=C(COCCOC(=O)c2ccc(S(=O)(=O)F)cc2)C2=C(C)C3(CC3)[C@@](C)(O)C(=O)C2=C1", "growth": "6.93% (active)"}, {"compound": "CC[C@]12C=CCN3CC[C@@]4(c5ccc(OC)cc5N(C)[C@H]4[C@@](O)(C(=O)OC)[C@@H]1OC(=O)CCCC[P+](c1ccc(OC)cc1)(c1ccc(OC)cc1)c1ccc(OC)cc1)[C@@H]32", "growth": "-94.9% (active)"}, {"compound": "CC1=C(CCC=NNC(N)=O)C2=C(C)C3(CC3)[C@@](C)(O)C(=O)C2=C1", "growth": "1.04% (active)"}, {"compound": "CC[C@@]12CC(C(=O)OC)=C3Nc4cc5c(cc4[C@@]34CCN(C[C@H]3O[C@H]31)[C@@H]24)[C@@H]1[C@H](O5)[C@@H](O)[C@@]2(CC)CC(C(=O)OC)=C3Nc4cc(OC)ccc4[C@@]34CCN1[C@@H]24", "growth": "-0.466% (active)"}, {"compound": "CCOP(=O)(CC(F)(F)C(F)(F)F)OCC", "growth": "-70.7% (active)"}, {"compound": "CC1=C2C(=C[C@@](C)(COP(=O)(Oc3ccccc3)Oc3ccccc3)[C@@H]2O)C(=O)[C@@](C)(O)C12CC2", "growth": "0.872% (active)"}, {"compound": "CC(=O)Oc1ccccc1C(=O)NC([Se])=NC1CCCCC1", "growth": "21% (inactive)"}, {"compound": "C[C@H]1[C@H](OC(=O)CCC(=O)N(CCCc2cn(-c3ccc(CN4CCOCC4)cc3)nn2)CCNc2ccnc3cc(Cl)ccc23)O[C@@H]2OC3(C)CC[C@H]4[C@H](C)CC[C@@H]1[C@@]24OO3", "growth": "-8.13% (active)"}, {"compound": "O=C(/C=C/c1ccc(Cl)cc1)c1nc2ccccc2n1Cc1ccc(F)cc1", "growth": "3.49% (active)"}, {"compound": "CC1=C(CCC=O)C2=C(C)C3(CC3)[C@@](C)(O)C(=O)C2=C1", "growth": "-63.9% (active)"}, {"compound": "O=C(NC([Se])=NC1CCCCC1)c1ccc2c(c1)OCO2", "growth": "24.7% (inactive)"}, {"compound": "C[C@H]1[C@H](OC(=O)CCC(=O)N(CCCc2cn(-c3ccc(C#N)cc3)nn2)CCNc2ccnc3cc(Cl)ccc23)O[C@@H]2OC3(C)CC[C@H]4[C@H](C)CC[C@@H]1[C@@]24OO3", "growth": "21.9% (inactive)"}, {"compound": "C[C@H]1[C@@H](Oc2ccc(-c3cn(-c4ccnc5cc(Cl)ccc45)nn3)cc2)O[C@@H]2OC3(C)CC[C@H]4[C@H](C)CC[C@@H]1[C@@]24OO3", "growth": "15.8% (inactive)"}, {"compound": "COc1ccc(/C=C/C(=O)c2nc3ccccc3n2Cc2ccc(Br)cc2)cc1", "growth": "32% (inactive)"}, {"compound": "COC(=O)CCn1c(-c2ccc(-n3cc(-c4ccc(O[C@H]5O[C@@H]6OC7(C)CC[C@H]8[C@H](C)CC[C@@H]([C@H]5C)[C@@]68OO7)cc4)nn3)cc2)nc2ccccc21", "growth": "11.6% (inactive)"}, {"compound": "C[C@H]1[C@H](OC(=O)CCC(=O)N(CCCc2cn(-c3ccc([N+](=O)[O-])cc3)nn2)CCNc2ccnc3cc(Cl)ccc23)O[C@@H]2OC3(C)CC[C@H]4[C@H](C)CC[C@@H]1[C@@]24OO3", "growth": "31.1% (inactive)"}]}]}
